Source: PubChem BioAssay AID651598 (Sanford-Burnham Center for Chemical Genomics, 2012)
Values joined by “and” are separate entries in the source; they are usually repeats but may differ in a detail not shown here. Equal entries are not always repeated.

The compounds below were run against Apelin receptor (Homo sapiens) (UniProt P35414) (assay: apelin receptor (APJ) antagonists, SAR follow-up, counter-screen for CXCR6 antagonist project, cell-based, beta-arrestin, DiscoveRx, panel, CHO-K1 (AID 651598)). Details: CHO-K1 PathHunter beta-arrestin luminescence, antagonist mode; run 6, at 80 µM (top of the series).
Chain of Apelin receptor (Homo sapiens) (P35414 whole entry, looked up): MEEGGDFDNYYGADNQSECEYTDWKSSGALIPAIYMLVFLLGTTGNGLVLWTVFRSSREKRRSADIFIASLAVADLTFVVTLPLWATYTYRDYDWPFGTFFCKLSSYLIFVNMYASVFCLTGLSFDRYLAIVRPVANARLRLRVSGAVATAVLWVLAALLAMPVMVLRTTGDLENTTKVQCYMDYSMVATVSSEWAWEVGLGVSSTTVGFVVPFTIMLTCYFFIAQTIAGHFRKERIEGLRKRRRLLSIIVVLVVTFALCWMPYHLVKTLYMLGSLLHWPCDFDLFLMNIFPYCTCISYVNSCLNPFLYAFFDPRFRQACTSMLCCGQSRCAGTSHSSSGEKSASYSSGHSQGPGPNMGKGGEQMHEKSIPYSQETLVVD
COc1cc(C(=O)NC2CC3CCCC(C2)N3CC(=O)Nc2ccccc2)cc(OC)c1OC (stereo not drawn) was tested, and the inhibition was 9.24% and -4.02% and 20.6%.
Work on COc1cc(C(=O)NC2CCN(CC(=O)Nc3ccccc3)CC2)cc(OC)c1OC yielded an inhibition of -2.93%.
In the case of COc1cc(C(=O)NC2CC3CCC(C2)N3CC(=O)Nc2ccccc2)cc(OC)c1OC (stereo not drawn), the inhibition is reported as 10.4% and -17.1%.
